Only some compounds are listed: those with a hit (about 27% of all), similar ones and a draw of the others.
CYP2C19 act = activators of human cytochrome P450 2C19; P33261; recombinant CYP2C19, luciferin-H EGE luminescence; hits give high values; 0 = fully inhibited enzyme, 1 = untreated enzyme; activation factor at 5 µM; 96,000 tested, under 10 active; AID 1025;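 active = activation factor of at least 2 at 5 µM in the primary screen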
CYP2C9 inh = inhibitors of human CYP2C9; P11712; CYP2C9 Supersomes, luciferin-H conversion, luminescence; inhibition, % at 5 µM; 96,000 tested, 20% active;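 active = blocking of liver enzyme CYP2C9 beyond about 50% at 5 µM, limit read from the data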
Target sequence (P11712 whole entry, looked up): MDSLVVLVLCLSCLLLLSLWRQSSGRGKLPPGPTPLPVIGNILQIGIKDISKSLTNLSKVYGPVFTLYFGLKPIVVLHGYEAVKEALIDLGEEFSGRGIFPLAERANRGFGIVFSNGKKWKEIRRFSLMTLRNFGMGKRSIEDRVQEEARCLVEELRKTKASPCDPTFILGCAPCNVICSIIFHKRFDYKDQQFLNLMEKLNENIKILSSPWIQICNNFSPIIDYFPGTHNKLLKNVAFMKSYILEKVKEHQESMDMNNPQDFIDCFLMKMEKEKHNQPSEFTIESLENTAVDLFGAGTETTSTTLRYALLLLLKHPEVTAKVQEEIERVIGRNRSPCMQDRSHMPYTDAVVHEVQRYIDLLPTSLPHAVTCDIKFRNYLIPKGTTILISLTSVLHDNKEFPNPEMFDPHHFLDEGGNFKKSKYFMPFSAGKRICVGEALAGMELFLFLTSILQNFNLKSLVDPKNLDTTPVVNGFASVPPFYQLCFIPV
CYP2C19 inhib = human CYP2C19 inhibition. P33261. 96,000 tested, 21% active. inhibition, % at 5 µM. CYP2C19 Supersomes, luciferin-H EGE luminescence, 30 min;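 active = CYP2C19 inhibition above a set limit at 5 µM in the primary screen, cut at about 50% in these data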
CYP2C9 activ = increases human cytochrome P450 2C9 activity; P11712; recombinant CYP2C9, luciferin-H conversion, luminescence; hits give high values; factor 1 = untreated enzyme, 0 = blocked; activation factor at 5 µM; 96,000 tested, 1.4% active; AID 1024;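 active = activation factor of 2 or more for CYP2C9 at a 5 µM dose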
sEH inh = inhibitors of human soluble epoxide hydrolase; 91,000 tested, 0.34% active; inhibition, % at 2 µM; recombinant human sEH enzymatic activity assay; in the data active = inhibition above about 80%
sEH activator = increases human soluble epoxide hydrolase activity. P34913. purified human sEH enzymatic activity, activator screen. activation, % at 2 µM. 91,000 tested, 0.04% active. AID 717; in the data active = activation above about 37%
Numbers stand for hits; – = inactive; · = no result shown.

SMILES	CYP2C19 act	CYP2C9 inh	CYP2C19 inhib	CYP2C9 activ	sEH inh	sEH activator
COc1ccc(-n2cnc3cc(NCc4ccccn4)ccc32)cc1	–	–	–	–	–	–
CCOc1ccc(-c2nc(N)nc(C)c2-c2ccc(OC)c(OC)c2)c(O)c1	–	–	–	–	–	–
Cc1ccc(NC(=O)CSc2n[nH]c(-c3ccncc3)n2)cc1C	–	96.7	62.8	–	·	·
Cc1ccc(C)c(NC(=O)Cn2nnc(C(=O)Nc3c(C)cccc3C)c2N)c1	–	–	–	–	–	–
O=C1CCC(C(=O)NC2(C(=O)NC3CCCCC3)CCCCC2)N1 (configuration not stated)	–	–	–	–	–	–
O=C(CS(=O)(=O)c1c[nH]c2ccccc12)N1CCCc2ccccc21	–	–	94	–	–	–
CCc1ccccc1N(CC(=O)O)S(C)(=O)=O	–	–	–	–	–	–
O=S(=O)(Nc1ccc2c(c1)OCCO2)c1ccc(F)cc1	–	69	88	–	–	–
CCCCOc1c(Cl)cc(CNC(C)(C)CO)cc1OCC	–	–	–	–	–	–
N/C(Cc1ccc(Cl)c(Cl)c1)=N\OC(=O)c1cccs1	–	63	–	–	–	–
C=CCOc1ccc(/C(O)=C2/C(=O)C(=O)N(CCCn3ccnc3)C2c2cccs2)cc1 (configuration not stated)	–	–	–	–	–	–
Cn1c(/C=C/c2ccc([N+](=O)[O-])o2)nc2ccccc2c1=O	·	–	·	–	–	–
O=C(COC(=O)c1ccccc1NC(=O)c1ccccc1)c1ccc([N+](=O)[O-])cc1	–	70	63	–	–	–
NNC(=O)CCc1c[nH]c2ccccc12	·	·	·	·	–	–
CC1=CCC2C(=O)N(c3ccc(C(=O)N4CCCCCC4)cc3)C(=O)C2C1 (configuration not stated)	–	–	–	–	–	–
CSc1ccccc1-n1nnnc1SCC(=O)NCc1cccs1	·	·	·	·	–	–
COc1ccc([N+](=O)[O-])cc1NCc1ccccc1C	–	69	68	–	–	–
COC(=O)c1nc2n(n1)C(c1cc(OC)ccc1OC)C(C(=O)OC1CCCCC1)=C(C)N2 (configuration not stated)	–	68	–	–	·	·
CCC(C)NC(=O)C(CCSC)NC(=O)c1ccccc1 (configuration not stated)	–	–	–	–	–	–
COc1ccc(S(=O)(=O)NCc2ccco2)cc1-c1nnc2c3ccccc3c(C)nn12	–	–	–	–	–	–
O=C(CSc1nc(-c2ccco2)cc(C(F)(F)F)n1)NCCc1ccccc1	–	–	–	–	–	–
Oc1[nH]c2ccccc2c1C=Nc1ccc2c(c1)OCCO2	–	–	–	–	–	–
COc1ccc(CC(=O)N2CCc3ccccc32)cc1	·	·	·	·	–	–
CC(C)NC(=O)/C(=C\c1cccc([N+](=O)[O-])c1)NC(=O)c1ccccc1	–	–	–	–	–	–
CCOc1ccc2nc(NC(=O)CSc3nc4c(c(=O)n(C)c(=O)n4C)n3C(C)C)sc2c1	–	–	–	–	·	·
SMILES	CYP2C19 act	CYP2C9 inh	CYP2C19 inhib	CYP2C9 activ	sEH inh	sEH activator
COc1ccc(OC)c(C(=O)CSc2nnc(-c3cccs3)n2C)c1	–	–	97	–	–	–
O=C(NC1CC1)C1CCCN1S(=O)(=O)c1ccc2ccccc2c1 (configuration not stated)	–	–	–	–	–	–
CCn1c(SCC(=O)O)nnc1-c1ccccc1	–	–	–	–	–	–
N#CC1(c2ccccc2)CCCN1C(=O)c1ccc(Br)cc1 (configuration not stated)	–	59.9	64.3	–	–	–
COC(=O)c1sc(OC)cc1OCc1ccc(C)cc1	–	–	53	–	–	–
Cc1ccc(C)c(N(CC(=O)NC2CCCC2)C(=O)c2oc(C(C)(C)C)cc2C)c1	–	–	–	–	–	–
O=C(NC1CCCC1)C(c1ccncc1)N(Cc1ccccc1)C(=O)Cc1cccs1 (configuration not stated)	–	–	61	–	–	–
CCSc1nnc(NC(NC(=O)c2ccco2)(C(F)(F)F)C(F)(F)F)s1	–	90.1	–	–	·	·
CCOc1ccc(S(=O)(=O)NCc2ccncc2)cc1	–	79	100	–	–	–
Cn1c2c(c(=O)n(C)c1=O)C1c3cc(Cl)ccc3OCC1CO2 (configuration not stated)	–	–	69.0	–	–	–
CC(=O)N1N=C(c2ccncc2)OC12CCCC2	–	–	–	–	–	–
O=C(Nc1ncccc1Cl)C1COc2ccccc2O1 (configuration not stated)	–	–	–	–	–	–
O=[N+]([O-])c1cc(-c2nnc(C34CC5CC(CC(C5)C3)C4)o2)cc([N+](=O)[O-])c1	–	–	–	–	–	–
CCCNc1nc2c(c(=O)n(C)c(=O)n2C)n1CCC(C)C	–	–	–	–	–	–
c1ccc(C(c2nnnn2C2CCCC2)N2CCN(c3ccccc3)CC2)cc1 (configuration not stated)	·	·	·	·	–	–
CCOc1ccc(N(CC(=O)Nc2ccccc2)S(C)(=O)=O)cc1	–	70	88	–	·	·
CCSc1nnc(NC(=O)C(CC)(C(F)(F)F)C(F)(F)F)s1	–	98.0	–	–	–	–
CN(C)c1ccc(NC(=O)CC2NCCNC2=O)cc1 (configuration not stated)	–	–	–	–	–	–
c1ccc2c(c1)oc1c(NCc3ccc4c(c3)OCO4)ncnc12	–	85	70	–	·	·
Cc1cc(C)n(C(=O)c2ccc(NC(=O)C3CC3)cc2)n1	–	–	–	2.2	–	–
CCOc1ccc(NC(=O)NCCCn2c(C)nc3cc(C)c(C)cc32)cc1	–	81.1	–	–	–	–
O=C(Cn1cnc2c(nnn2-c2cccc(Cl)c2)c1=O)N1CCCC1	–	–	–	–	–	–
CN(c1cccc(NC(=O)CCSc2ccccc2)c1)S(C)(=O)=O	–	68	78	–	–	–
COc1ccc(/C(N)=C/C(=O)C(C)(C)C)cc1	–	–	74.2	–	–	–
CCOc1ccc(NS(=O)(=O)c2ccc(NC(C)=O)c(OC)c2)cc1	–	–	52	–	–	–
SMILES	CYP2C19 act	CYP2C9 inh	CYP2C19 inhib	CYP2C9 activ	sEH inh	sEH activator
COCCNC(=O)c1ccc(C)c(S(=O)(=O)Nc2ccc(C)cc2)c1	–	–	–	–	–	–
COc1ccc(C(=O)c2cn[nH]c2-c2cc(Cl)ccc2O)cc1	–	92	98	–	–	–
CCCCCOc1ccc(NC(=O)C(=O)NCCCn2ccnc2)cc1	–	83.1	88.6	–	–	–
Cc1cc2oc3c(c(=O)c2cc1C)C(c1cccc(Br)c1)N(Cc1ccco1)C3=O (configuration not stated)	–	95	98	–	–	–
COc1ccc2[nH]c(C)c(CCN3C(=O)OC(C)(C)C3(C)O)c2c1 (configuration not stated)	–	86	99	–	–	–
Cn1cccc1P(=O)(c1cccn1C)c1cccn1C	–	–	–	–	–	–
CCC(CC)COC(=O)C(C#N)c1nc2ccccc2nc1N1CCOCC1 (configuration not stated)	–	–	56	–	–	–
CCOC(=O)C1CCCN(C(=O)c2cc(Cl)ccc2Cl)C1 (configuration not stated)	–	94	97	–	–	–
CCOC(=O)Nc1sc2c(c1C(=O)OCC)CCC2	–	–	–	–	–	–
COc1ccc(O)c(-c2cn[nH]c2-c2cccs2)c1	–	88	99	–	–	–
Clc1ccc(Cc2nn3c(Cn4nnc5ccccc54)nnc3s2)cc1	–	73	–	–	–	–
O=C(Cc1ccc(-n2cccc2)cc1)N1CCN(c2ccccc2F)CC1	–	63	–	–	–	–

Compound activity (PubChem BioAssay)
